The full list was thinned out, with hits kept by preference.
ST2 inh: IL1RL1 inhibition; hit rate 2.3% among 78,000; AID 1259354; AlphaLISA ST2-Fc/biotin-IL-33 interaction, 1 h; inhibition, % for hits at 17 µM; in the data active = inhibition above about 30%
Target sequence (Q01638 whole entry, looked up): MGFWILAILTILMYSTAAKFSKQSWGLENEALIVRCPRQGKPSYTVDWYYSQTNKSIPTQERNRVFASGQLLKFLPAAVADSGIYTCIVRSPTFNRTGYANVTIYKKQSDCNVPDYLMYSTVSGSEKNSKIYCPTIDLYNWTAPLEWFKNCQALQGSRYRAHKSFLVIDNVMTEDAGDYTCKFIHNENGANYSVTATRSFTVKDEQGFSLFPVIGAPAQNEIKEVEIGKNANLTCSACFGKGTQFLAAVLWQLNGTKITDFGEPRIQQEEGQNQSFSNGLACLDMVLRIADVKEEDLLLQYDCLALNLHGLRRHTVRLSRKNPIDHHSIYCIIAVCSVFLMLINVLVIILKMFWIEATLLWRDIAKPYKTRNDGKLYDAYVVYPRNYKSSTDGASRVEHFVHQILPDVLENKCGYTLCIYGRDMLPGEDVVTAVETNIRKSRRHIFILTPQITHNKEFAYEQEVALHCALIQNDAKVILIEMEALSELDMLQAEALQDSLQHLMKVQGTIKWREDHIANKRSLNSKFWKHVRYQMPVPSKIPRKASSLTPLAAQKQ
Hits are given with their value; - = inactive; ! = not confirmed by another sample.

SMILES | ST2 inh
COCc1nc(N(C)Cc2cc(-c3cccnc3)no2)c2cnn(C)c2n1 | -
O=C(CSc1nc2c(c(=O)n1-c1ccccc1)SCC2)N1CCC(Cc2ccccc2)CC1 | -
COC(CN(C(C)=O)C1CCCc2c1[nH]c1ccc(C)cc21)OC (stereo not drawn) | -
O=C(COc1ccc([N+](=O)[O-])cc1)c1ccc(F)cc1 | -
CC1(C)CC(=O)C2=C(C1)Nc1cc(C(=O)c3ccccc3)ccc1NC2c1ccco1 (stereo not drawn) | -
COc1ccc(C2SCCN2S(=O)(=O)c2ccc(Br)cc2)cc1[N+](=O)[O-] (stereo not drawn) | -
CCNC(=O)O[C@@H]1CO[C@H]2[C@@H]1OC[C@@H]2NC(=O)Nc1cccc(C(F)(F)F)c1 | -
COc1ccc2cc(C(N)=O)c(=Nc3ccc(C)cc3)oc2c1 | -
O=C1CCc2nc3sc4c(c3c(=O)n2N1)CCCC4 | -
Cn1c(=O)oc2cc(S(=O)(=O)NCc3ccccc3F)ccc21 | -
CCN(CC)CCNC(=O)CN1C(=O)/C(=C\c2ccc(Cl)cc2)Sc2ccccc21 | 33%
Cc1ccc(NC(=O)c2cccc(F)c2)cc1[N+](=O)[O-] | -
COc1ccc(CC2(C)OC(c3ccc([N+](=O)[O-])cc3)=NN2C(C)=O)cc1 (stereo not drawn) | 49%
CSCCCN(C)Cc1cccc2ncccc12 | -
COCc1nc(NCc2cc3c(cc2OC)CCC3)c2cnn(C)c2n1 | -
O=c1[nH]c2ccccc2n1C1=CCN(c2nccc(N3CCC(O)C3)n2)CC1 (stereo not drawn) | -
Clc1ccc(-c2cn3ccccc3n2)cc1 | -
N#C/C(=C\Nc1ccc(F)cc1)c1nc(-c2cc3cc(Br)ccc3oc2=O)cs1 | -
CC1C2(C)OC(=N)C(C#N)(C(c3ccncc3)O2)C1(C#N)C#N (stereo not drawn) | -
Cc1ccc(-n2c(SCC(=O)Nc3cccc(Cl)c3)nc3c(c2=O)SCC3)cc1 | 31.0%
Cc1cccc(NC(c2cccc(F)c2)c2ccc3cccnc3c2O)n1 (stereo not drawn) | -
COc1cccc(NS(=O)(=O)C[C@@]23CC[C@H](CC2=O)C3(C)C)c1 | -
COc1ccc(CNc2ccc3c(c2)ncn3C2CCCCC2)cc1 | 39.0%
Cc1c(CN2CC3(CCNCC3)CC2C(=O)O)c(=O)n(-c2ccccc2)n1C (stereo not drawn) | -
CNc1ncc(CN(C)c2nc(-c3cccnc3)nc3c2cnn3C)cn1 | 46.0%
SMILES | ST2 inh
Cc1cc(C(=O)N2CC[C@H](O)[C@@H](O)C2)ccc1F | -
CC(=O)c1ccc(NC(=O)Cc2ccccc2)cc1 | -
CCCOC(=O)C1C2C=CC3(CN(CC4CCCO4)C(=O)C13)O2 (stereo not drawn) | -
COC(=O)C1C(=O)NC(SC)=C(C#N)C1c1ccc(C)cc1 (stereo not drawn) | -
O=C(CN(CCO)Cc1nccs1)NC1CCCCCCC1 | -
CC(C)Oc1ccc(C(=O)N2CCN=C2SCc2ccccc2F)cc1 | -
Cc1cc([N+](=O)[O-])nn1CCCC(=O)Nc1ccc(C#N)cc1 | -
Cc1cc(C)n(-c2cccc3cccnc23)n1 | -
CCOc1ccc(NC(=O)CC2CCCCC2)cc1 | -
NC(=O)C1CCN([C@H]2[C@@H]3OC[C@@H](O3)[C@@H](NCC3CC3)[C@@H]2O)CC1 | -
COc1ccc(CCNc2oc(COc3ccc(Cl)cc3)nc2C#N)cc1 | 38%
CC(C)c1nccn1Cc1cc(C(=O)NCC2OCCc3ccccc32)n[nH]1 (stereo not drawn) | -
Cc1ccc(C2=N/C(=C\c3cccc(F)c3)C(=O)O2)cc1[N+](=O)[O-] | -
Cc1ccc(N2C(=O)C3C4C=CC(C4)C3C2=O)cc1F (stereo not drawn) | -
O=C1CC(c2ccccc2)CC2=C1C(c1cc3c(cc1[N+](=O)[O-])OCO3)Nc1ccccc1N2 (stereo not drawn) | 44%
COc1ccc(C(=O)Nc2ccccc2F)cc1 | -
CCO/C=C1\c2cc([N+](=O)[O-])ccc2-c2c1cc([N+](=O)[O-])cc2[N+](=O)[O-] | 54%
c1ccc(-c2nnc([C@H]3CCN(Cc4ccccn4)C3)o2)cc1 | -
Cc1ccc(NCC2OCc3ccccc3CO2)cc1 | 97.0%
O=C(COc1ccccc1)Nc1nc(-c2ccccc2)cs1 | -
COc1ccc(C(=O)O)cc1S(=O)(=O)N1CCCC1 | -
CC(=O)Oc1ccc2c(=O)c(Oc3ccccc3)coc2c1 | -
Clc1ccc(-c2nnc3ccc(Cl)nn23)cc1 | -
O=C(O)Cc1c[nH]c2ccc(O)cc12 | 41%!
CCCCN(CCCC)S(=O)(=O)c1ccc2oc(C(=O)O)c(C)c2c1 | -
O=C(O)CSc1nnnn1-c1ccccc1 | -
O=[N+]([O-])c1ccc(S(=O)(=O)N2CCN(c3ccccn3)CC2)cc1 | -
c1cncc(CN(Cc2ccnc3ccccc23)CC2CCN(C3CCCC3)CC2)c1 | -
O=C(Nc1nc2ccc(F)cc2s1)c1ccc(S(=O)(=O)N2CCc3ccccc3C2)cc1 | -
C=CCN1C(=Nc2cccnc2)SCC1(O)c1ccccc1 (stereo not drawn) | 53%

Source: PubChem BioAssay
